# Screening data as filed in PubChem BioAssay.
# In the library only some 1.8% were active in any assay of this set; here they are far more common.
# Mcl-1 Bim block = inhibitors of Bim-Mcl-1 interaction, human; inhibition, % at 10 µM; Q07820; Bead-based flow cytometry, Bim peptide-Mcl-1 binding; AID 1009; hit rate 0.1% among 190,000; in the data active means inhibition above about 40%;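 further: 0% = no compound tracer wells and 100% = peptide blocker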
# TLR4 MyD88 comp = TLR4-MyD88 interaction inhibition in cells | hit rate 0.18% among 200,000 | AID 861 | HeLa CL3-4 TLR4/MyD88 BLA complementation, FRET ratio | inhibition, % at 8.4 µM | O00206+Q99836; in the data active means inhibition above about 25%;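 further: 0% = vehicle and 100% = reference inhibitor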
# Mcl1-Noxa inh = disrupts binding of human Mcl-1 to Noxa peptide; TR-FRET Mcl-1/Noxa peptide binding, 2 h; AID 1022; Q07820; hit rate 1.5% among 220,000; inhibition, % at 21.7 µM;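 active means compounds that cut the protein-peptide binding signal by more than 50% relative to plate controls in a single-dose test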;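 further: His-tagged Mcl-1 with rhodamine Noxa BH3 peptide and terbium anti-His antibody; 0% = Mcl-1 plus Noxa peptide wells and 100% = peptide-only wells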
# TLR9-MyD88 inh = blocks human TLR9 binding to MyD88; Q9NR96+Q99836; CHO BLA complementation TLR9-MyD88, CCF4 FRET ratio; inhibition, % at 4.98 µM; hit rate 0.21% among 340,000;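 active means inhibition above the mean over all tested compounds plus 3 SD, cut at about 21% in these data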;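 further: 0% = DMSO only wells and 100% = clavulanate BLA inhibitor control wells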
# Target sequence (Q99836 whole entry, looked up): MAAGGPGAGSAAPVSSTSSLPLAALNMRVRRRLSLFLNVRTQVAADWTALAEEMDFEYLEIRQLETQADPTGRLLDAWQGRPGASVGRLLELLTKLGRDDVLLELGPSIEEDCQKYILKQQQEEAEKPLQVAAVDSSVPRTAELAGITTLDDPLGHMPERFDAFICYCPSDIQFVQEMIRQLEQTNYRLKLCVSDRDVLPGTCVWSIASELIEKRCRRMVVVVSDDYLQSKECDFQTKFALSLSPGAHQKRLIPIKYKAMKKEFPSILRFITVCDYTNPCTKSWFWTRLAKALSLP
# Target sequence (Q9NR96 whole entry, looked up): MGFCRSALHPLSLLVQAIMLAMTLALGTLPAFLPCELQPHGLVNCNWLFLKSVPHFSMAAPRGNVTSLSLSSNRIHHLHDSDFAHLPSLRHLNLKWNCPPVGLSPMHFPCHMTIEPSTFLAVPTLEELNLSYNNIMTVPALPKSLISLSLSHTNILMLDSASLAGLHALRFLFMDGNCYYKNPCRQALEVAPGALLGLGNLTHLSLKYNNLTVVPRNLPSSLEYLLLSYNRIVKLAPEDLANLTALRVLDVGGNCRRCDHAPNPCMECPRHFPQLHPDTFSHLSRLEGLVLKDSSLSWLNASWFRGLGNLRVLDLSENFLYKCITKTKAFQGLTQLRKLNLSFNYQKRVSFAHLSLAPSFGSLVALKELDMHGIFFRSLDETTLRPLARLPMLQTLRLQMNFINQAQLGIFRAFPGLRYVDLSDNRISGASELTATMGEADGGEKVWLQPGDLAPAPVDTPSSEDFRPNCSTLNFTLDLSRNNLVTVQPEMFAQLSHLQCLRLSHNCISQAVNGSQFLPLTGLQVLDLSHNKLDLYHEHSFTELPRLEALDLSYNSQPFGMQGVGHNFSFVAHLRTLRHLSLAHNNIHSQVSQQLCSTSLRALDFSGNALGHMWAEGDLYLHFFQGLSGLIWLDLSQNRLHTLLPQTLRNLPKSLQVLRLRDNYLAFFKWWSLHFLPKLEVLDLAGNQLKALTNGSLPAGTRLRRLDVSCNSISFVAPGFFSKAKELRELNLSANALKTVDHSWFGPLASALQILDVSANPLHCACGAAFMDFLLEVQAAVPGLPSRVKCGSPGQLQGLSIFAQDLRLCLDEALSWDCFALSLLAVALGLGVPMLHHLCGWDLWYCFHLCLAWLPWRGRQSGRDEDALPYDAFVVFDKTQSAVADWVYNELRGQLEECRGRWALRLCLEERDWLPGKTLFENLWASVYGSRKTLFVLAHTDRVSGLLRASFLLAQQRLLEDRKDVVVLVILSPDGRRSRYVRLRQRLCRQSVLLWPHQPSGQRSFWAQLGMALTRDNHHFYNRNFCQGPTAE
# Mcl1 Bid PPI = disrupts binding of human Mcl-1 to Bid peptide | Q07820 | TR-FRET Mcl-1/Bid-Dy647 peptide binding, 1536-well | inhibition, % at 21.7 µM | hit rate 0.97% among 220,000;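 active means compounds that cut the binding signal by more than half at the single screening dose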;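 further: His-tagged Mcl-1 with europium anti-His antibody binding Bid BH3 peptide; 0% = Mcl-1 plus peptide wells and 100% = peptide-only wells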
# NOD2-RIPK2 inh = NOD2-RIPK2 protein interaction inhibition; O43353; hit rate 0.38% among 360,000; CHO BLA complementation NOD2-RIPK2, CCF4 ratio; AID 624267; inhibition, % at 4.98 µM; in the data active means inhibition above about 21%;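 further: 0% = vehicle only and 100% = reference blocker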
# Active calls of the source: *; x = no result given.
SMILES,Mcl-1 Bim block,TLR4 MyD88 comp,Mcl1-Noxa inh,TLR9-MyD88 inh,Mcl1 Bid PPI,NOD2-RIPK2 inh
Nc1ccc2nc(-c3ccc(Cl)cc3)[nH]c2c1,0,x,85*,-3,-78,10
COC(=O)c1c(NC(=O)/C=C/C(=O)O)sc(Cc2ccccc2)c1C,-5,-15,14,-2,-9,-1
CCOC(=O)CC1C(=O)NCCN1S(=O)(=O)c1ccc(NC(C)=O)cc1 (stereo not drawn),x,x,x,-1,x,-6
O=C(COC(=O)CCNS(=O)(=O)c1ccc2c(c1)OCCO2)NC1CCCc2ccccc21 (stereo not drawn),-47,14,4,8,76*,3
Nc1ccc(C2=Nc3cccc4cccc(c34)N2)cc1,3,1,77*,-2,10,-3
O=C1CC(NS(=O)(=O)c2ccc(F)cc2)CN1c1ccc2c(c1)OCCO2 (stereo not drawn),x,x,x,-13,x,2
CCc1ccc2c(COn3nnc4ccc(S(=O)(=O)N(C)C)cc43)cc(=O)oc2c1,-9,8,12,9,53*,3
COC(=O)N/N=C/c1ccc([N+](=O)[O-])s1,-5,5,11,5,-1,4
COc1ccc(N=C2S/C(=C\c3ccc(OC(C)C(=O)O)c(OC)c3)C(=O)N2CCc2c[nH]c3ccccc23)cc1 (stereo not drawn),2,2,82*,-2,-16,7
CCCOc1ccc(C(=O)Nc2ccc(NC(=O)c3cccs3)cc2)cc1,x,x,x,2,x,-2
O=C(NCCN1CCOCC1)c1cc([N+](=O)[O-])ccc1Cl,x,x,x,3,x,4
COc1cc(C2C(C#N)=C(N)OC3=C2C(=O)CCC3)c([N+](=O)[O-])cc1OC (stereo not drawn),2,3,97*,0,-18,1
CCC(C)NCCOCCSc1ccc(Cl)cc1 (stereo not drawn),-5,0,4,6,52*,-5
COC(=O)CSc1nnc([C@H](Cc2ccccc2)NC(=O)OC(C)(C)C)o1,-1,-1,0,-8,0,-10
Nc1nnc(SCC(=O)N2CCN(c3ccccc3)CC2)n1-c1ccccc1,0,-5,41,-6,97*,-4
NC(=O)CSc1ncc(-c2ccccc2)[nH]1,0,3,-3,-9,-26,-7
O=C(Nc1cccc(C(F)(F)F)c1)c1cc2ncc(Br)cn2n1,1,-12,22,1,-22,-7
C#CCOCCOCCOCCNc1nc(N2CCN(C(=O)CCCCCCCCCCNC(=O)Cn3cc(C[C@@H](C)O)nn3)CC2)nc(N2CCN(C(=O)CCCCCCCCCCNC(=O)[C@H](CCCCN)n3cc(C[C@@H](C)CC)nn3)CC2)n1,x,x,x,-2,x,24*
O=C(CCCOc1ccccc1)N1CCN(c2ccccc2)CC1,2,-7,-13,3,59*,11
COc1ccc(CNC(=O)Cn2nc([N+](=O)[O-])c(Br)c2C)cc1OC,x,x,x,-3,x,-2
Cc1ccc(S(=O)(=O)N2CCCCC2)cc1NC(=O)Cc1cccs1,x,x,x,2,x,2
CCOC(=O)c1ccc(S(=O)(=O)NCC(c2ccc(N(C)C)cc2)c2c[nH]c3ccccc23)cc1 (stereo not drawn),-2,-1,15,-5,-23,-8
CC(=O)Nc1ccc(SCCN2CC[C@@H](C)CCC2=O)cc1,x,x,x,-14,x,-2
Cc1ccc(NC(=O)CN2C(=O)S/C(=C\c3ccc(-c4cccc(C(=O)O)c4C)o3)C2=O)cc1,-4,3,12,x,-17,x
COc1cccc(-n2nnc3c(=O)n(CC(=O)NC4CCCC4)cnc32)c1,-3,1,52*,12,9,1
SMILES,Mcl-1 Bim block,TLR4 MyD88 comp,Mcl1-Noxa inh,TLR9-MyD88 inh,Mcl1 Bid PPI,NOD2-RIPK2 inh
COc1ccc([C@@H]2CC=C(C(=O)O)[C@H](c3ccc(Cl)cc3)N2S(=O)(=O)c2ccc(C)cc2)cc1OC,x,x,x,-3,x,-12
COc1ccc(C)cc1NC(=O)NNC(=O)C1CCC(C(C)(C)C)CC1 (stereo not drawn),-6,-9,-1,-1,-25,-1
CCOc1ccc(NC(=O)CC2C(=O)N(c3ccc(OC)cc3)C(=S)N2Cc2ccccn2)cc1 (stereo not drawn),0,2,10,1,82*,-4
CCc1cc2c(SCc3ccc(C(=O)OC)o3)ncnc2s1,x,x,x,1,x,-5
CCC(=O)Nc1nc2n(n1)C(c1ccc(OC)cc1)C=C(c1ccccc1)N2 (stereo not drawn),-3,14,16,x,-31,x
Cc1ccc(C)c(NC(=O)C2CCCN2/C=C/C(=O)C(F)(F)F)c1 (stereo not drawn),-2,2,-7,0,72*,-10
Cc1ccc(NC(=S)NNc2ccc([N+](=O)[O-])cc2S(=O)(=O)Nc2ccccc2C(=O)O)cc1C,-4,-9,87*,10,45,-2
Cc1nc2nc(-c3ccc(F)cc3)cn2nc1C,x,x,x,-9,x,0
CN(Cc1ccccc1)C(=O)NC1CCCCC1,x,-9,-10,6,-6,-3
COc1ccc(C2(C)NC(=O)N(CC(=O)NCCC3=CCCCC3)C2=O)cc1OC (stereo not drawn),-1,4,6,-4,84*,-2
CCOC(=O)c1c(NC(=O)N/N=C/c2ccc(O)c(OC)c2)sc(C(C)=O)c1C,x,x,84*,x,71*,x
Cn1cc(C(=O)NC2CCCCC2)c(=O)c2cc(S(=O)(=O)N3CCOCC3)ccc21,x,x,x,-4,x,-1
Cc1nc2c(-c3ccc(Cl)cc3)cnn2c2c1CCC2,0,-1,14,4,85*,-11
Cc1ccc(/C=N/OC(=O)c2c(C)noc2-c2snnc2C)cc1,x,x,8,0,63*,-2
CCn1cc(C(=O)O)c(=O)c2cc(F)c(N3CCN(C(=S)Nc4ccccc4OC)CC3)cc21,x,x,-32,6,-88,-13
CN(CCC1CCOCC1)C(=O)c1cc(COc2c(F)cccc2F)on1,x,x,x,-10,x,-3
O=C(OCc1cn([C@@H]2CN(Cc3cccs3)[C@@H](c3ccccc3)C[C@H]2O)nn1)c1ccccc1,x,x,x,6,x,-8
C=C(C)C(=O)Nc1cccc(C2=NOC3(C2)C[C@@H](C(N)=O)N(C(=O)c2ccc(Cl)cc2)C3)c1 (stereo partly drawn),x,x,75*,x,-98,x
CC(=O)c1ccc(NC(=O)c2ccc3nc(-c4ccco4)c(-c4ccco4)nc3c2)cc1,10,-4,101*,7,97*,-1
CC(=O)c1ccc2c(c1)C1C=CCC1C(C(=O)O)N2 (stereo not drawn),3,7,74*,x,-47,-7
O=C(O)c1ccc(NS(=O)(=O)c2ccc3c(c2)C2C=CCC2C(c2ccccc2F)N3)cc1 (stereo not drawn),-1,-6,93*,-5,4,0
Cc1[nH]c(=O)c(C(=O)/C=C/c2ccccc2F)c2c1CCCC2,-1,-9,-11,6,-4,23*
CN(C)c1ccc(C(CC(=O)O)NC(=O)c2ccc(Cl)cc2)cc1 (stereo not drawn),2,-8,52*,-11,-91,3
COCCNC(=O)CN1C(=O)/C(=C/c2ccccc2)Oc2ccc(C(C)(C)C)cc21,x,x,x,-12,x,-9
O=C(Nc1ccc(N2CCCC2)cc1)C(Cl)c1ccccc1 (stereo not drawn),0,0,56*,0,-69,-12
CN(C)c1ccc(/C=C/c2ccc3c4ccccc4ccc3[n+]2-c2ccccc2)cc1,0,7,84*,2,-61,0
Cc1cccc(NC(=O)CSc2nnc(-c3ccco3)o2)c1C,-1,3,54*,-2,-14,-20
